# Peg3 promoter: Peg3 promoter-driven luciferase inhibitors, primary screen, cell-based, HeLa, luciferase luminescence | HeLa PEG-Prom luciferase reporter, overnight | actives 1.7% (n = 360,000) | inhibition, % at 20 µM | AID 588405, 2011;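 active = inhibition of at least 50% at 20 µM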
# TRPM1 prom inh: inhibitors of MITF-dependent TRPM1 promoter reporter, primary screen, cell-based, SK-MEL-5, single point, luciferase. SK-MEL-5 TRPM1 promoter luciferase, 24 h. inhibition, % at 12.5 µM. actives 0.83% (n = 330,000). AID 488899, 2010;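 active = mean inhibition across replicates of 60% or more, whatever share of single replicates reaches that level; inconclusive = some that reach 60%, reason not given; inactive = mean inhibition across replicates below 60%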
# Shn3 inh set2: reduction of Shn3 3'UTR firefly luciferase signal, primary screen, Schnurri-3 inhibitor project, cell-based, Clone20 osteoblasts, set 2; actives 0.52% (n = 360,000); inhibition, % at 12.5 µM; Clone20 osteoblast Shn3 3'UTR firefly luciferase, 24 h;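 active = mean inhibition of at least 75% with every replicate also reaching 75%; inconclusive = mean inhibition at least 75% but some replicate below; inactive = mean inhibition below 75%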
# PAX8 inh HTS: inhibitors of PAX8-driven TPO luciferase reporter, primary screen, RMG-I cells, single concentration. SteadyGlo, 24 h. actives 1.2% (n = 360,000). inhibition, % at 12.6 µM;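 active = mean replicate inhibition at least 60% with every replicate also reaching 60%; inconclusive = only one of the two criteria is met; inactive = mean below 60% and not all replicates reaching 60%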;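 note: luciferase light reporting Pax8 driven TPO promoter activity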
# ABHD5-PLIN5 inh: ABHD5-PLIN5 interaction inhibitors, primary screen, cell lysate, split luciferase complementation, luminescence; inhibition, % at 4 µM; Split G. princeps luciferase complementation, 4 h; Perilipin-5 (Homo sapiens) + 1-acylglycerol-3-phosphate O-acyltransferase ABHD5 (Homo …; actives 0.78% (n = 360,000);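 active = inhibition above the mean inhibition across every tested compound plus 3 SD, cut at about 22% in these data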
# Target sequence (Q00G26 whole entry, looked up): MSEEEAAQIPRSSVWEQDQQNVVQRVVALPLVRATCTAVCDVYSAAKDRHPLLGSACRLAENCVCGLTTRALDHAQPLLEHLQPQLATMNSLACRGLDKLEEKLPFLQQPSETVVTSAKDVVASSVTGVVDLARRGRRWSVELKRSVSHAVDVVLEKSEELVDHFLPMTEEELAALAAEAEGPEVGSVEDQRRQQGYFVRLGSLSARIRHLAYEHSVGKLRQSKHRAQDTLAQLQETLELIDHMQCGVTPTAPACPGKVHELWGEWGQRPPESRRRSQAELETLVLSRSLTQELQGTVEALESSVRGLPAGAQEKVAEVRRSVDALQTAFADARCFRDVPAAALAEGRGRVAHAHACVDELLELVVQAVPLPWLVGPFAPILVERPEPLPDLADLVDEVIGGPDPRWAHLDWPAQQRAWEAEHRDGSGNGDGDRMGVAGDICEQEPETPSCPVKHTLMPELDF
# Target sequence (Q8WTS1 whole entry, looked up): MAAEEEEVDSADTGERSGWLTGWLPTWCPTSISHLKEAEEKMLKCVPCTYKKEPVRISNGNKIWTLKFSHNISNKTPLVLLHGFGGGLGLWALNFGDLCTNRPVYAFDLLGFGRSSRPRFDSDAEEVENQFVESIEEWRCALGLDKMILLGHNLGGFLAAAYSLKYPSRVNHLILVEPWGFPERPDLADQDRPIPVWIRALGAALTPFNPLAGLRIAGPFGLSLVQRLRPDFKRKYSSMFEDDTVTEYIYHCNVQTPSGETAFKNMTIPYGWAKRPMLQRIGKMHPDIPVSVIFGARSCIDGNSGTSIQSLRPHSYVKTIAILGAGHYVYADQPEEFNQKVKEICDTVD
# EWS-Fli inh: EWS/Fli-driven NR0B1 reporter inhibitors, primary screen, A673 cells, NR0B1 luciferase, luminescence, MLPCN library. viability-normalised. inhibition, % at 12.6 µM. actives 0.67% (n = 350,000). AID 651661, 2012;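 active = mean inhibition of at least 50% after viability correction, with every replicate also passing that limit; inconclusive = mean reaches 50% but only one of two replicates passes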;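 note: firefly luciferase signal divided by Alamar Blue viability fluorescence both relative to DMSO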
# Hits are given with their value; i = inactive; ? = inconclusive; nt = not tested or not shown; ! = not active in a repeat. The list is not random: actives were taken first. Their share in the collection is about 3%.
SMILES,Peg3 promoter,TRPM1 prom inh,Shn3 inh set2,PAX8 inh HTS,ABHD5-PLIN5 inh,EWS-Fli inh
CC(C)c1ccc(NC(=O)Nc2nc(C(N)C3CCCCC3)cs2)cc1 (stereo not given),95,nt,97,i,i,i
CC1=NN(c2cccc(F)c2)C(=O)/C1=C/c1ccc(N(C)C)cc1,i,i,i,i,i,i
COCCNc1nc2c(c(=O)n(C)c(=O)n2C)n1Cc1cccc(C(F)(F)F)c1,i,i,90.1,nt,i,nt
COc1ccc(S(=O)(=O)Nc2ccc3c(c2)C(=O)N([C@H](C)CO)C[C@@H](C)[C@@H](CN(C)S(=O)(=O)c2ccc(F)cc2)OCCCC[C@H](C)O3)cc1,nt,nt,nt,i,nt,i
Cc1nn(CC(=O)NCCCN2CCC(Cc3ccccc3)CC2)c(=O)c2cc(-c3ccccc3)nn12,100.4,?,i,i,i,nt
Cc1c(Nc2cc(Cl)c3nonc3c2[N+](=O)[O-])c(=O)n(-c2ccccc2)n1C,104.7,101.8,96.3,106.7,i,i
COc1ccc([Si](C)(C)[C@@H]2[C@@H](CC(=O)N3Cc4ccccc4C[C@H]3CO)O[C@]3(C(=O)N(C)c4c(Br)cc(C)cc43)[C@H]2C)cc1,nt,nt,nt,81,nt,i
CCN(CC)C(=O)[C@H]1C[C@H](CC(=O)NCc2cccc(C(F)(F)F)c2)C(=O)N2CCc3c([nH]c4cc(-c5ccco5)ccc34)[C@]12C,85,i,i,nt,i,nt
CC(C)NC(=O)N1C[C@@H]2[C@H](c3ccccc31)[C@@H](CO)N2Cc1ccccn1,nt,nt,nt,i,nt,i
CCCC(O)(c1ccccc1)C(CN1CCOCC1)c1ccccc1 (stereo not given),i,i,i,i,i,i
CCOC(=O)C1=CN(Cc2cccc(F)c2)S(=O)(=O)N(CC)C1c1ccccc1 (stereo not given),i,i,i,86.0,i,i
O=C(Nc1ccccc1F)N1CCCCN2[C@@H](CO)[C@@H](c3ccc(/C=C/c4ccccc4)cc3)[C@@H]2C1,nt,nt,nt,75.7,nt,i
CCCC[C@@H]1Cc2[nH][nH]c(=O)c2[C@H](c2ccc(C(C)C)cc2)O1,nt,nt,nt,i,23.2,i
CN1/C(=C/c2cccc[n+]2CCO)Sc2ccccc21,i,i,i,i,i,i
Cc1ccc(S(=O)(=O)Nc2ccc3c(c2)C(=O)N([C@@H](C)CO)C[C@@H](C)[C@@H](CN(C)S(=O)(=O)c2ccc(F)cc2)O3)cc1,nt,nt,nt,nt,nt,i
O=C(O)c1cc2c([nH]c1=O)CCCC2,i,i,i,i,i,nt
O=C(Cc1ccccn1)NCC[C@H]1CC[C@@H](NC(=O)Nc2ccc(C(F)(F)F)cc2)[C@@H](CO)O1,nt,nt,nt,i,nt,i
OC[C@@H]1[C@H](c2ccc(-c3ccc(F)cc3)cc2)[C@@H]2CN(CCC(F)(F)F)CCCCN12,nt,nt,nt,93,nt,nt
COc1ccc2c3c(n(C)c2c1)[C@H](CO)N(Cc1ccc2c(c1)OCO2)CC31CCN(C(C)=O)CC1,nt,nt,nt,i,nt,i
Cc1noc(C)c1CSCC(=O)N1CCN(c2ccc(F)cc2)CC1,i,i,i,i,i,nt
COc1ccc(NC(=O)COC(=O)/C=C/C(=O)OCC(=O)Nc2ccc(OC)c(Cl)c2)cc1Cl,56.2,i,i,i,i,nt
COc1ccc([Si](C)(C)[C@@H]2[C@@H](CCO)O[C@]3(C(=O)N(Cc4ccc(NC(=O)[C@H](C)O)cc4)c4ccccc43)[C@H]2C)cc1,nt,nt,nt,101,nt,i
Cc1ccc(NC(=S)N(CCCN2CCOCC2)Cc2ccccn2)cc1,i,i,i,110.4,i,i
O=C1C2C(C(=O)N1/N=C/c1ccc([N+](=O)[O-])o1)C1C=CC2C12CC2 (stereo not given),i,i,i,i,i,nt
CN(C)CC(=O)N1CCCCN2[C@@H](CO)[C@H](c3ccc(/C=C/c4ccccc4)cc3)[C@@H]2C1,nt,nt,nt,67.1,nt,i
SMILES,Peg3 promoter,TRPM1 prom inh,Shn3 inh set2,PAX8 inh HTS,ABHD5-PLIN5 inh,EWS-Fli inh
CN(C)c1cccc(/C=C(\C#N)c2ccccc2)c1,i,i,i,i,i,55
Cc1ccc(S(=O)(=O)Nc2ccc3c(c2)C(=O)N([C@H](C)CO)C[C@@H](C)[C@H](CN(C)S(=O)(=O)c2ccc(Cl)cc2)OCCCC[C@H](C)O3)cc1,nt,nt,nt,88,nt,i
CCC(OC(=O)c1ccc(S(C)(=O)=O)c([N+](=O)[O-])c1)C(=O)NC1C2CC3CC(C2)CC1C3 (stereo not given),96,nt,96,94,i,i
Nc1nc2c(nnn2C2CC(O)C(CO)O2)c(=O)[nH]1 (stereo not given),i,nt,i,83.1,i,i
COc1ccc(C#Cc2ccc([C@@H]3[C@H]4CN(S(=O)(=O)c5cn(C)cn5)CCCCN4[C@H]3CO)cc2)cc1,nt,nt,nt,i,nt,i
CC(=O)N1CCCCN2[C@H](C1)[C@H](c1ccc(-c3cccc(C)c3)cc1)[C@@H]2CO,nt,nt,nt,74,nt,i
CN(C)c1ccc2nc3ccc(=O)cc-3sc2c1,i,nt,i,nt,i,i
C[C@H](CO)N1C[C@H](C)[C@@H](CN(C)C(=O)Nc2ccc(C(F)(F)F)cc2)Oc2c(NC(=O)Nc3ccccc3)cccc2C1=O,i,i,i,i,i,63.7!
O=C(CN1C(=O)CCC1=O)c1ccc(-c2ccccc2)cc1,i,i,i,i,i,i
COc1ccc(CCN(C)c2ncnc3sccc23)cc1OC,i,i,i,i,i,i
C[C@@H]1CN([C@H](C)CO)C(=O)c2cc(NS(=O)(=O)c3ccc(F)cc3)ccc2O[C@@H]1CN(C)Cc1ccc(Cl)c(Cl)c1,52.4,i,i,i,i,i
N/C(=N\OC(=O)c1cccc(F)c1)c1ccccn1,i,i,i,i,i,i
Cn1cc(CN2CCCC(C(=O)Nc3cccc(-c4cc5ccccc5[nH]4)c3)C2)cn1 (stereo not given),56,i,i,i,i,i
COc1ccc(CC(N)c2csc(Nc3ccc(C(C)=O)cc3)n2)cc1 (stereo not given),i,nt,i,i,i,i
Cc1cc(N2CCOCC2)nc(NCc2ccccc2)n1,i,i,i,nt,i,i
COCc1cc(C)nc2sc(C(=O)NN)c(-n3cccc3)c12,i,i,i,61,i,i
CCCCN(CC)c1nc(-c2ccncc2)nc2ccccc12,i,i,i,nt,i,nt
N=c1n(Cc2ccc(Cl)cc2)c2ccccc2n1CC(O)COc1ccccc1 (stereo not given),101.4,94.0,85.8,i,i,i
COc1cc(/C=N\NC(=O)c2ccc(-c3ccccc3)cc2)cc(OC)c1O,i,i,i,75,i,i
CCOc1ccc2c(c1)C(C)=CC(C)(C)N2S(=O)(=O)c1ccc(F)cc1,i,i,i,i,i,61.6
COc1cc(C(=O)Oc2c(CN3CCOCC3)cc(Cl)c3cccnc23)cc(OC)c1OC,i,69,i,nt,i,nt
